Laboratory results published in PubChem BioAssay.
Several values for one entry are separate records, joined by “and”; a condition that tells them apart may be missing. Equal values may be shown once. Activity calls are given as the source filed them.

Legend:
[1] = system: PRMT1 (protein arginine N-methyltransferase 1); assay: PRMT1 binders on small-molecule microarrays, primary screen, biochemical, small-molecule microarray, 635 nm fluorescence (AID 1088); settings: small-molecule microarray binding, higher = more signal;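 further: binding of Prmt1 protein to compounds spotted on small-molecule microarray slides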
[2] = yeast growth modulation, basal conditions, primary screen, YJM789 clinical isolate, OD600, 24 h (AID 1089);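 further: growth of clinical yeast isolate S. cerevisiae YJM 789 seeded 1000 cells per well; test concentration not given here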; settings: S. cerevisiae YJM789 growth, higher = more signal, called active from +8 up or from −8 down
[3] = fission yeast growth modulation, primary screen, strain 972, OD600, 24 h, no modulator (AID 1090);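 further: basal condition with compound alone and no growth modifier present; test concentration not given here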; settings: S. pombe 972 growth, higher = more signal, called active from +8 up or from −8 down
[4] = S. cerevisiae growth modulation with rapamycin, primary screen, strain BY4716, OD600, 96 h (AID 1091); settings: higher = more signal, called active from +8 up or from −8 down; further: test concentration not given here
[5] = target: Torsin-1A-interacting protein 2 (Homo sapiens) (UniProt Q8NFQ8); assay: LULL1 binders on small-molecule microarray, primary screen, cell lysate, human LULL1 lysate, 635/667 nm fluorescence (AID 1092); settings: hLULL1 lysate binding, 635 nm fluorescence, higher = more signal;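 further: probe is lysate of COS7 cells overexpressing human LULL1; score merges per-feature 667 nm fluorescence with signal-to-noise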
Sequence of Torsin-1A-interacting protein 2 (Homo sapiens) (Q8NFQ8 whole entry, looked up): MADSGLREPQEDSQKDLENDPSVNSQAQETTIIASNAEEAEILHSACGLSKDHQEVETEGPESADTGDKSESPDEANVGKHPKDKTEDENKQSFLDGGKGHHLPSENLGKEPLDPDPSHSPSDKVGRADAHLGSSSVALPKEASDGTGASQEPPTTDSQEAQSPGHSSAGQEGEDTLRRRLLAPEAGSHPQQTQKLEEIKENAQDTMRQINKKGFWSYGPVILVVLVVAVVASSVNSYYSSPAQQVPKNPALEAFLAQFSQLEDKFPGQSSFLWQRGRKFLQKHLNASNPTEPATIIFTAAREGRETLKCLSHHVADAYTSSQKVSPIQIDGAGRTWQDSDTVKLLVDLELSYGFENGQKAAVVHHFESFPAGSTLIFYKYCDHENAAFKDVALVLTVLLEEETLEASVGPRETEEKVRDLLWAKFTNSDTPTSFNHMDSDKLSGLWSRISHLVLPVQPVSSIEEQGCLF

[6] = E. coli growth modulation, two-sided OD650, primary screen, E. coli filamentation project, strain DRC41, 24 h (AID 1093); settings: OD650, 24 h, higher = more signal, called active from +8 up or from −8 down;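 further: MC1000 strain lacking acrAB efflux and sulA so SOS filamentation is blocked; test concentration not given here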
[7] = small-molecule microarray binders of probe aLefty2, primary screen, biochemical, biotinylated probe, 635/667 nm fluorescence (AID 1094); settings: higher = more signal;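 further: score merges spot fluorescence near 667 nm with spot signal-to-noise ratio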
[8] = system: Noggin (protein binding on small-molecule microarray); assay: Noggin binders on small-molecule microarray, primary screen, biochemical, 635/667 nm fluorescence (AID 1095); settings: 635 nm fluorescence, higher = more signal;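 further: score merges 667 nm feature fluorescence with signal to noise over triplicate slides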
[9] = target: Neurogenic locus notch homolog protein 3 (Homo sapiens) (UniProt Q9UM47); assay: NOTCH3 binders on small-molecule microarray, primary screen, biochemical, 635/667 nm fluorescence (AID 1096); settings: NOTCH3 binding, 635 nm fluorescence, higher = more signal
Sequence of Neurogenic locus notch homolog protein 3 (Homo sapiens) (Q9UM47 whole entry, looked up): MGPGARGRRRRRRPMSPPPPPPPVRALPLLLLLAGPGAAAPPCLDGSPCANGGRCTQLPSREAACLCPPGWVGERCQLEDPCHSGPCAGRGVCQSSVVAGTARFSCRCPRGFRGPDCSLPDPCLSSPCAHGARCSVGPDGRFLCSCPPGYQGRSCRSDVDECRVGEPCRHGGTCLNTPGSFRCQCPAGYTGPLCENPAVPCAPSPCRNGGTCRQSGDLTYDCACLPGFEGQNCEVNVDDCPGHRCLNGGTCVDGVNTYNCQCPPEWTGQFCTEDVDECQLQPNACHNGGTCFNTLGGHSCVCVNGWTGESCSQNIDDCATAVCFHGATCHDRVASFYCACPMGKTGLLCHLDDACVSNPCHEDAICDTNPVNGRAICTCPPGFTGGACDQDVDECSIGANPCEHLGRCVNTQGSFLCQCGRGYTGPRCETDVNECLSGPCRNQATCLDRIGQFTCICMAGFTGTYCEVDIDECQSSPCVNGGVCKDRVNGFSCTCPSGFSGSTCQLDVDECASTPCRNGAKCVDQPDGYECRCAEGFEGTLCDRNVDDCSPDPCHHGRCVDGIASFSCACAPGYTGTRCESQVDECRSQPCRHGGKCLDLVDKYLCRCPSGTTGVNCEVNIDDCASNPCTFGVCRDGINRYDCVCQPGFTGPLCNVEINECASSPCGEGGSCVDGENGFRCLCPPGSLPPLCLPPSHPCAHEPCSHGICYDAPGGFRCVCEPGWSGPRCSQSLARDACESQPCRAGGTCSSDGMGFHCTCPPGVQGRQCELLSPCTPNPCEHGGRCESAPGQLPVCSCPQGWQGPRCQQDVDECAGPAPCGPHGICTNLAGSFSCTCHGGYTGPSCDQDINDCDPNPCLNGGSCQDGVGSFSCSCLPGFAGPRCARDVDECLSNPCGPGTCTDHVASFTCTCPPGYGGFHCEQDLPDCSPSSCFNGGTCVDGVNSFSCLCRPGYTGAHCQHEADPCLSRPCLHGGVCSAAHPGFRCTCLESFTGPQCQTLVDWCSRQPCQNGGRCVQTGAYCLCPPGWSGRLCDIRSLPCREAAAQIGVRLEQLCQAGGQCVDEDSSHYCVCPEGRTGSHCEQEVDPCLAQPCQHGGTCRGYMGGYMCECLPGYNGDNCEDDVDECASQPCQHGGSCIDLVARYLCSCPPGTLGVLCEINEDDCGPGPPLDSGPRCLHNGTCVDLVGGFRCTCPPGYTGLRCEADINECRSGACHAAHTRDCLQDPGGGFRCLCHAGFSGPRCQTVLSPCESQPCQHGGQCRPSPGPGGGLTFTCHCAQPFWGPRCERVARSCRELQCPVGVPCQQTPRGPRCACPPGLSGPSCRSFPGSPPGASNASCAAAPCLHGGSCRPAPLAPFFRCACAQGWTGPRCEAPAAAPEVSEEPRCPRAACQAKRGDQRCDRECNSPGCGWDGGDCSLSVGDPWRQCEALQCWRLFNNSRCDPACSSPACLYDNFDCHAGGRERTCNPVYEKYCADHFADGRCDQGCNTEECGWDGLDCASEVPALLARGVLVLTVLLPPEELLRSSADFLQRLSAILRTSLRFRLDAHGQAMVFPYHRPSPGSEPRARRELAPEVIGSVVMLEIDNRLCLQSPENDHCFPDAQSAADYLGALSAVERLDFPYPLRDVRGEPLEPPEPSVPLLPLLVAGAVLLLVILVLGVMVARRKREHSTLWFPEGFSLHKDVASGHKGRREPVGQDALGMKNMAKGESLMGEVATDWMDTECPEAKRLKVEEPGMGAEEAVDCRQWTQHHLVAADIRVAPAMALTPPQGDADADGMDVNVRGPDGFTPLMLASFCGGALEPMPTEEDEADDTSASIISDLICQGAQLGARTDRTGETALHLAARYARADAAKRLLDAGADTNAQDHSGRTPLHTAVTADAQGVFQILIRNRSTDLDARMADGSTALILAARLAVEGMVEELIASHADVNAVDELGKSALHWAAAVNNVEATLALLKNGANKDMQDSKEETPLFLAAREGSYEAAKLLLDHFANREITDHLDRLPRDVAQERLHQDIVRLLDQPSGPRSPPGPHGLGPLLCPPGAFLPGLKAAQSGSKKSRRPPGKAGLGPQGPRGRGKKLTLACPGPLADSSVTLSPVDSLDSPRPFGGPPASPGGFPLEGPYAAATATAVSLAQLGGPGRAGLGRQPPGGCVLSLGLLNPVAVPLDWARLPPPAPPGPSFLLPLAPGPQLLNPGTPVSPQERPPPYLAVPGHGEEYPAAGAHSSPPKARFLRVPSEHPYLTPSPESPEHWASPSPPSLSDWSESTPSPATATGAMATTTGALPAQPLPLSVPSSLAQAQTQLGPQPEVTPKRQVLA

[10] = small-molecule microarray binders of probe aEGFR, primary screen, biochemical, biotinylated probe, 635/667 nm fluorescence (AID 1097); settings: higher = more signal;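 further: probe is a biotinylated anti-EGFR antibody binding compounds printed on slides; score combines fluorescence near 667 nm and signal to noise of each spot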
[11] = system: Plasmodium falciparum Sir2 (PF13_0152, Sir2A); assay: pfSir2 binders on small-molecule microarrays, primary screen, biochemical, small-molecule microarray, 635 nm fluorescence (AID 1098); settings: small-molecule microarray binding, fluorescence 635 nm; higher = more signal;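 further: score merges spot fluorescence intensity with its signal-to-noise ratio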
[12] = small-molecule microarray binders of probe aDKK1, primary screen, biochemical, biotinylated probe, 635/667 nm fluorescence (AID 1099); settings: higher = more signal;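 further: score merges 667nm spot fluorescence with signal to noise across triplicate slides; reference of the scale not given here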
[13] = small-molecule microarray binders of probe aCHRDL2, primary screen, biochemical, biotinylated probe, 635/667 nm fluorescence (AID 1100); settings: higher = more signal
[14] = splicing luciferase reporter signal modulators, primary screen, spliceosome inhibition project, cell-based, HEK293, splice +/- reporter (AID 1101); settings: luminescence, 24 h, higher = more signal, called active from +8 up or from −8 down;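 further: HEK293 cells carrying a splicing-competent luciferase reporter gene; test concentration not given here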
[15] = target: Fibroblast growth factor 10 (Homo sapiens) (UniProt O15520); assay: FGF10 binders on small-molecule microarrays, primary screen, biochemical, small-molecule microarray, 635 nm fluorescence (AID 1102); settings: FGF10 binding, fluorescence 635 nm, higher = more signal
Sequence of Fibroblast growth factor 10 (Homo sapiens) (O15520 whole entry, looked up): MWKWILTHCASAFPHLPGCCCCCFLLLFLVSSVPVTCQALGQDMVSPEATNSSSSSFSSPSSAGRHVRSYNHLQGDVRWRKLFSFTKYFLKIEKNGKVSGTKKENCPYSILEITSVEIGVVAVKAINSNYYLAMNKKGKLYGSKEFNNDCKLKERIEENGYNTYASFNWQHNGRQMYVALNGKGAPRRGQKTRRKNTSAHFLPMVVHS

[16] = system: glycogen synthase kinase-3 (GSK3A per assay name; protocol says GSK3B); assay: GSK3 binders on small-molecule microarrays, primary screen, biochemical, small-molecule microarray, 635 nm fluorescence, GSK3A (AID 1103); settings: small-molecule microarray binding, fluorescence 635 nm; higher = more signal; further: the record names both GSK3A and GSK3B
[17] = target: Epidermal growth factor receptor (Homo sapiens) (UniProt P00533); assay: EGFR binders on small-molecule microarrays, primary screen, biochemical, small-molecule microarray, 635 nm fluorescence (AID 1104); settings: EGFR binding, higher = more signal;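 further: score merges 667 nm emission intensity with spot signal to noise over triplicate slides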
Sequence of Epidermal growth factor receptor (Homo sapiens) (P00533 whole entry, looked up): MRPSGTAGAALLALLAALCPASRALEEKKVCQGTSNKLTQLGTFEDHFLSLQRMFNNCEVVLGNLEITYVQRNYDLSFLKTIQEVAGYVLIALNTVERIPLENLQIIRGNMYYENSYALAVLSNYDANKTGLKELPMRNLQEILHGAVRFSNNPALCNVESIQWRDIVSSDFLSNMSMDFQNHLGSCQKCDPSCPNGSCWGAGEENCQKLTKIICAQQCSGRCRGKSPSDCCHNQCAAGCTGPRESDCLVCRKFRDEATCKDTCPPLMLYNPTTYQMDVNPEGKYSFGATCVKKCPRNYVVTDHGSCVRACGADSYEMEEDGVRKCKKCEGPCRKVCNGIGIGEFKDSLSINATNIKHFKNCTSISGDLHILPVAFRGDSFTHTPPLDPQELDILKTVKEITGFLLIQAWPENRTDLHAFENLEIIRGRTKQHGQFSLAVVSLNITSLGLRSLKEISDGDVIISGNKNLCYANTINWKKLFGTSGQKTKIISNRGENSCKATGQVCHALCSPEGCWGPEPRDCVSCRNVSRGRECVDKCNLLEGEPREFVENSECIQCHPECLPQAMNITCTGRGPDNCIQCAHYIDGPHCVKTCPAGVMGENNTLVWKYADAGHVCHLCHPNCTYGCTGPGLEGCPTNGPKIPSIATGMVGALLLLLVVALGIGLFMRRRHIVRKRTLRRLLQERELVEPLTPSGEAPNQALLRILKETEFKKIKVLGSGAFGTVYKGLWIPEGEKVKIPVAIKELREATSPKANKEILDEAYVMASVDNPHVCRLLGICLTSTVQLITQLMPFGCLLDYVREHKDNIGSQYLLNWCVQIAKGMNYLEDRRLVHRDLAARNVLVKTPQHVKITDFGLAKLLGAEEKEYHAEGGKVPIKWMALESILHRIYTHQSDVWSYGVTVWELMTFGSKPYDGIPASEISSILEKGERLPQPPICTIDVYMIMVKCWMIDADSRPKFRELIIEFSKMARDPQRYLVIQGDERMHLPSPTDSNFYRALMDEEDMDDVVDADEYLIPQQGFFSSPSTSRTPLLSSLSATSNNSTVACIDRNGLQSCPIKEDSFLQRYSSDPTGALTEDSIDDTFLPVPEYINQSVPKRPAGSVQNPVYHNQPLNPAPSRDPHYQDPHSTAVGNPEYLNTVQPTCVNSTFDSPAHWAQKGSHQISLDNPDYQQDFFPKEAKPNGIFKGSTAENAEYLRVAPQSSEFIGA

[18] = target: Follistatin-related protein 3 (Homo sapiens) (UniProt O95633); assay: FSTL3 binders on small-molecule microarrays, primary screen, biochemical, small-molecule microarray, 635 nm fluorescence (AID 1105); settings: FSTL3 binding, higher = more signal;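 further: score merges emission near 667 nm and signal to noise per printed spot across three slides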
Sequence of Follistatin-related protein 3 (Homo sapiens) (O95633 whole entry, looked up): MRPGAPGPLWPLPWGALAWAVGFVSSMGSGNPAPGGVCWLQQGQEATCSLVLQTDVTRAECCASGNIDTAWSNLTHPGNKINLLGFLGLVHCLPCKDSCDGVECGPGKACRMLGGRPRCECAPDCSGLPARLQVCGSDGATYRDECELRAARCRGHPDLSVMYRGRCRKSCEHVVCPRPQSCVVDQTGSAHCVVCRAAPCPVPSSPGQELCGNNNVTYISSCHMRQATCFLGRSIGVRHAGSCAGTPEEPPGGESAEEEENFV

[19] = target: Dickkopf-related protein 1 (Homo sapiens) (UniProt O94907); assay: DKK1 binders on small-molecule microarrays, primary screen, biochemical, small-molecule microarray, 635 nm fluorescence scan (AID 1106); settings: DKK1 binding, higher = more signal;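 further: score merges emission near 667 nm with signal to noise over three replicate slides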
Sequence of Dickkopf-related protein 1 (Homo sapiens) (O94907 whole entry, looked up): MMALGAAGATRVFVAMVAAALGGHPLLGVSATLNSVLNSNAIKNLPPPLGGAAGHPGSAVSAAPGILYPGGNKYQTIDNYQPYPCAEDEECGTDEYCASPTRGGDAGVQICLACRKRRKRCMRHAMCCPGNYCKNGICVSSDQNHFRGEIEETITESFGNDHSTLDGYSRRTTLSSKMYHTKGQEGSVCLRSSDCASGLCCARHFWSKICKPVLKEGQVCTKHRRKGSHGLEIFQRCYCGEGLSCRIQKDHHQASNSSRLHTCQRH

[20] = system: Inhibin beta A chain (activin A); assay: INHBA (activin A) binders on microarrays, primary screen, biochemical, small-molecule microarray, 635 nm fluorescence scan (AID 1107); settings: small-molecule microarray binding, higher = more signal;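 further: mouse activin A protein probed at 4.33 µg/mL on printed slides; score merges bound-protein fluorescence near 667 nm with spot signal-to-noise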

| SMILES | composite z-score [1] | z-score [2] | z-score [3] | z-score [4] | composite z-score [5] | z-score [6] | composite z-score [7] | composite z-score [8] | composite z-score [9] | composite z-score [10] | composite z-score [11] | composite z-score [12] | composite z-score [13] | z-score [14] | composite z-score [15] | composite z-score [16] | composite z-score [17] | composite z-score [18] | composite z-score [19] | composite z-score [20] |
| --- | --- | --- | --- | --- | --- | --- | --- | --- | --- | --- | --- | --- | --- | --- | --- | --- | --- | --- | --- | --- |
| C[N+](C)(C)CCCCCCNC(=O)[C@@H]1C[C@@H]2C(=O)N[C@@H](CCCC[N+](C)(C)C)C(=O)N2[C@@H]1c1ccc(O)cc1 | 1 and 1.3 | 0.272 (inactive) and 0.534 (inactive) | 0.352 (inactive) and 0.356 (inactive) | 0.02 (inactive) and 0.327 (inactive) | 0.611 and 2.02 | 0.392 (inactive) and -0.176 (inactive) | -0.0356 and -0.117 | 1.21 and 1.28 | 0.643 and 0.994 | -0.122 and -0.128 | 0.892 and 0.579 | -0.126 and -0.175 | 0.229 and 0.305 | -0.0316 (inactive) and 0.431 (inactive) | 0.606 and 0.803 | -0.115 and 0.255 | 0.0444 and -0.539 | 0.8 and 0.827 | 1.11 and 0.869 | 0.908 and 0.391 |
| C=CC[C@@H](O)c1ccc(O)c(F)c1 | -0.508 and -0.514 | 0.442 (inactive) and -0.907 (inactive) | -0.6 (inactive) and -1.52 (inactive) | -0.389 (inactive) and -1.67 (inactive) | -0.471 and -1.19 | 0.336 (inactive) and 1.94 (inactive) | -0.0329 and -0.0221 | -2.36 and -0.702 | -1.4 and -0.883 | -0.384 and -0.381 | 0.358 and 0.514 | -0.388 and -0.293 | 0.92 and 0.751 | -0.55 (inactive) and -1.23 (inactive) | -1.38 and -0.756 | -1.43 and -0.85 | -1.81 and -1.65 | -2.63 and -1.02 | -1.95 and -0.898 | -2.07 and -0.334 |
| C[C@@H](c1ccccc1)N1C(=O)[C@H]2[C@H]3[C@H](O)[C@H](O)CC(=O)[C@@H]3CC[C@H]2C1=O | 0.745 | -2.24 (inactive) | -0.971 (inactive) | -0.727 (inactive) | 0.775 | -0.46 (inactive) | -0.0978 | 0.798 | 0.82 | 0.596 | 0.11 | -0.152 | -0.706 | -1.26 (inactive) | 0.685 | 0.59 | 0.43 | 0.599 | 0.943 | -0.838 |
| CO[C@@H]1COC(=O)CC=C[C@H](C)COC(=O)[C@H](C)NC(=O)CC=C[C@H]1C | 1.38 | 1.19 (inactive) | 1.04 (inactive) | 1.25 (inactive) | -0.654 | 0.18 (inactive) | -0.235 | 1.68 | 0.438 | -0.157 | 0.237 | -0.525 | -0.774 | -0.401 (inactive) | 0.754 | 0.736 | 0.715 | 0.829 | 0.951 | 0.249 |
